Measured values: PubChem BioAssay AID588855 (National Center for Advancing Translational Sciences (NCATS), 2011)
Among all 410,000 compounds or so, about 5,000 (1.2%) were called active. Another 13% or so got no clear call; they are omitted. Calls follow the shape of the dose curve; as a rule, active = well fitted inhibition curve with a large enough effect; inconclusive = small, poorly fitted or top-dose-only effect; inactive = no such curve, though single readings can be large or run the other way. What follows is part of a selection rich in actives, with near analogues and random picks from the rest. Entries that show only a call come without a potency.
Potency is read from the fitted curve at half-maximal effect.

Assay: qHTS for Inhibitors of TGF-b; also: nearly all actives have a fitted effect of over 65% in size
Conditions: HepG2 CAGA-GFP TGF-b/SMAD3 reporter, GFP fluorescence, 18 h, TGF-beta stimulated, 500 pg/mL final; series mostly up to 46.1 µM
Source text: TGF-b is a main component in the TGF-b signaling pathway which plays diverse roles in cellular and development pathways. TGF-b is the mediated by the transcription factors Smads. Although the Smad-dependent pathway is the primary canonical TGF-b signaling node, TGF-b1 can also activate alternative signaling pathways, including those involving MAPK (ERK, JNK and p38). This interaction may mediate or enhance Smad-dependent responses, or can exert Smad-independent effects. The complexity of this signaling cascade allows the TGF-b superfamily to perform unique, overlapping or redundant functions. We believe that targeting the TGF-beta pathway at the Smad-transcription factor level may eliminate the consequences of disrupting the entire pathway and offer specificity without affecting other signaling pathways. Smad3 is the primary transducer of TGF-b's signals and Smad3 regulates many functions attributed to TGF-b signaling. We hypothesize that Smad3 inhibitors will selectively eliminate Smad3-specific TGF-beta signals without undesired off-target effects. We aim to identify Smad3-small molecule antagonists using a quantitative high throughput screening (qHTS) approach.
A high-throughput assay was developed to screen the NIH Molecular Libraries Small Molecule Repository (MLSMR). This is a cell based assay, where TGF-b is tagged with GFP. A counterscreen is run that looks at cytotoxicity (please see summary AID).
MH087449NIH Chemical Genomics Center [NCGC]
NIH Molecular Libraries Probe Centers Network [MLPCN]
Assay Submitter (PI): Sushil Rane, National Institute of […]
Suspensions of trypsinized HEPG2 CAGA-GFP cells were dispensed into white, tissue culture-treated, solid 1536-well plates at 5uL/well (1000 cells/well final concentration) in DMEM medium supplemented with 1% FBS. Plates were incubated at 37 degrees C for 2 hours, after which 23 nL of compounds or DMSO were delivered to each well using a pin tool. One uL of recombinant TGF-beta in DMEM (1% FBS) was then dispensed (500 pg/mL final concentration), and plates were incubated at 37 degrees C for 18 hours. The plates were measured on an Acumen eX3 Explorer plate reader for GFP fluorescence (ex488/em500-530). GFP values were calculated by determining the mean GFP fluorescence of individual cells, and compiling these values for each well to determine a total well GFP signal. The %Activity was determined from the corrected fluorescence values. A titration of the known TGF-B inhibitor SB431542 was included to monitor plate performance, while unstimulated HEPG2 (-TGF-B) control wells were used to normalize %Activity of identified inhibitors; unstimulated wells corresponded to 100%Activity (full inhibition), while stimulated cell controls (+DMSO) were used to normalize 0%Activity (no inhibition).
Concentration-response curves were fitted to the signals arising from the resulting fluorescence. The concentration-effect curves were then classified based on curve quality (r2), response magnitude and degree of measured activity, and compounds were subsequently categorized based on their curve class.
With `C[C@]12CCC3C(CC[C@H]4C[C@@H](O)CC[C@]34C)C1CC[C@@H]2O` (some centres undefined) the Potency was “inactive”. With `CCN(CC)C(=O)c1ccc(NC(=O)c2sccc2-c2ccccc2)cc1` the Potency was “inactive”. In the case of `COc1cc(C2c3cc4c(cc3C(O)C3COC(=O)C23)OCO4)cc(OC)c1OC` (centres undefined), the Potency is reported as “inactive”. For `O=C(COC(=O)Cc1ccccc1)Nc1ccc(F)cc1`, the Potency was “inactive”. With `CC(=O)C1(O)CCC2C3CCC4=C(Cl)C(=O)CCC4(C)C3CCC21C` (centres undefined) the Potency was “inactive”. In the case of `Cc1ccc(Oc2cnn(-c3ccccc3)c(=O)c2Br)cc1`, the Potency is reported as “inactive”. For `Cc1nc2ccccn2c1P(=S)(N1CCCCC1)N1CCCCC1`, the Potency was “inactive”. With `COc1ccc(C2C=C(C)Oc3c2c(=O)oc2ccccc32)cc1OC` (centres undefined) the Potency was “inactive”. With `C[C@H]1CN([C@@H](C)CO)C(=O)CCCn2nncc2CO[C@H]1CN(C)C(=O)Oc1ccccc1` the Potency was “inactive”. For `O=c1[nH]c(CN2CC=C(c3ccccc3)CC2)nc2scc(-c3cccs3)c12`, the Potency was “inactive”. In the case of `CN(C)CC1Oc2ccccc2OC1(O)c1ccccc1` (centres undefined), the Potency is reported as 2.82 µM (active). In the case of `COC1C(O)C(C)OC(OC2CCC3(C=O)C(CCC4C3CCC3(C)C(C5=CC(=O)OC5)CCC43O)C2)C1O` (centres undefined), the Potency is reported as 0.355 µM (active). In the case of `O=C(Cc1ccccc1)N1CCN(C2CCCCCC2)CC1`, the Potency is reported as “inactive”. In the case of `CN(C)/C=C(\C=[N+](C)C)c1[nH]ncc1[N+](=O)[O-]`, the Potency is reported as “inactive”. With `O=C(Oc1ccc2c(c1)CCC2)N1CCOCC1` the Potency was “inactive”. With `CCn1cc(CN2CCCC(C(=O)c3cccc(C(F)(F)F)c3)C2)cn1` (centres undefined) the Potency was “inactive”. For `CNC(=S)N/N=C1\C2CN3CCN(C2)CC1(c1ccccc1)C3`, the Potency was “inactive”. In the case of `CCOC(=O)CNC(=O)N1Cc2cc(N3CCCCC3)ccc2-n2nncc2C1`, the Potency is reported as “inactive”. With `CN(C)C(=O)Oc1ccc(NC(=O)N2CCOCC2)cc1` the Potency was “inactive”. In the case of `Cc1cccc(Cn2cccc(C(=O)Nc3ccc4c(c3)OCCO4)c2=O)c1`, the Potency is reported as 10 µM (active). For `CCOP(=S)(OCC)SCOC(=O)NCC(=O)OC`, the Potency was “inactive”. With `N#Cc1c(Cl)c(Cl)c(Cl)c(C#N)c1Cl` the Potency was 0.251 µM (active). In the case of `CNC(=O)N(C)c1nnc(C(C)(C)C)s1`, the Potency is reported as “inactive”. With `O=C1CC(=O)N(Cc2ccccc2)C(=O)N1CCCCCCN1C(=O)CC(=O)N(Cc2ccccc2)C1=O` the Potency was “inactive”. In the case of `COC(=O)C1=C(c2ccc(OCc3ccccc3)cc2)C[C@@H]2CC[C@H]1N2C(=O)NCc1cccc(F)c1`, the Potency is reported as “inactive”. In the case of `C[C@]12CC[C@H](O)C[C@H]1CC[C@@H]1C2CC[C@]2(C)[C@@H](C3=CC(=O)OC3)[C@@H](O)C[C@]12O` (some centres undefined), the Potency is reported as 11.2 µM (active). For `ClCCN(CCCl)c1ccc(C=Nc2ccc(/C=C/c3ccnc4ccccc34)cc2)cc1`, the Potency was “inactive”. In the case of `CN1CCN(/N=C/c2c[nH]c3ccccc23)CC1`, the Potency is reported as “inactive”. With `O=C(NCC1=C(c2ccc3ccccc3c2)C[C@@H]2CC[C@H]1N2Cc1ccco1)c1cccs1` the Potency was “inactive”. With `Cc1ccccc1NC(=O)COC(=O)c1cc(C)n(C2CC2)c1C` the Potency was “inactive”. In the case of `Cc1cccc(-n2c(O)c(C=NC34CN5CN(CN(C5)C3)C4)c(=O)[nH]c2=O)c1`, the Potency is reported as “inactive”. With `CC(=O)c1ccc(OC(NC(=O)Cc2ccccc2)C(Cl)(Cl)Cl)cc1` (centres undefined) the Potency was “inactive”. For `Cc1ncoc1C(=O)NCC1=C(c2cccc3ccccc23)C[C@@H]2CC[C@H]1N2Cc1ccco1`, the Potency was “inactive”. In the case of `CC(=O)NCC1=C(c2ccc3ccccc3c2)C[C@@H]2CC[C@H]1N2Cc1ccco1`, the Potency is reported as “inactive”. With `CN(C(=O)c1cccc(NC(=O)Cc2cccc([N+](=O)[O-])c2)c1)C1CCCCC1` the Potency was 20 µM (active). For `O=C(O)c1cc[c]([Sb](=[O])([OH])[OH])cc1[N+](=O)[O-]`, the Potency was “inactive”. For `CCC(C)(O)C(=O)OC1C(=O)OC2CC3C(C)=CC(=O)C(O)C3(C)C3C4(O)OCC23C1C(C)C4O` (centres undefined), the Potency was 0.355 µM (active). In the case of `CC12CCC(O)CC1CCC1C2CCC2(C)C(C(=O)CC(O)C(F)(F)F)CCC12` (centres undefined), the Potency is reported as “inactive”. With `C[C@H]1CN([C@@H](C)CO)C(=O)CCCn2nncc2CO[C@H]1CN(C)C(=O)Oc1cccc2ccccc12` the Potency was “inactive”. In the case of `O=Cc1cn(Cc2ccc(F)cc2Cl)c2ccccc12`, the Potency is reported as 8.91 µM (active). In the case of `c1cc2c(c(NC3=NCCCS3)c1)CCCC2`, the Potency is reported as “inactive”. For `O=C(N/N=C/c1c(O)n(Cc2ccccc2)c(=O)[nH]c1=O)c1ccccc1`, the Potency was “inactive”. For `CC1(C)Cc2c(C#N)c(N3CCNCC3)nc(-c3ccco3)c2CS1`, the Potency was “inactive”. For `CCOC(=O)C(O)(c1ccc(N=Cc2ccccc2O)c(C)c1)C(F)(F)F` (centres undefined), the Potency was “inactive”. With `Cn1cc(/C=C/c2nc3ccccc3c(=O)n2-c2ccccc2)c2ccccc21` the Potency was “inactive”. With `CCOC(=O)c1cccc(C2=C(CNC(=O)c3ccncc3)[C@H]3CC[C@@H](C2)N3Cc2ccccc2)c1` the Potency was “inactive”. With `COc1ccccc1OC(=O)c1ccc(C)c(S(=O)(=O)N2CCOCC2)c1` the Potency was “inactive”. In the case of `CC1CCCCN1Cc1cccnc1` (centres undefined), the Potency is reported as “inactive”. With `O=c1c2ccccc2[nH]c(=S)n1-c1cccc(Cl)c1` the Potency was “inactive”. With `CC(C)CN1Cc2cc(N3CCCCC3)ccc2-n2nncc2C1` the Potency was “inactive”. With `Cc1ccc(OC(=O)N(C)C[C@@H]2OCc3cnnn3CCCC(=O)N([C@H](C)CO)C[C@@H]2C)cc1` the Potency was “inactive”. For `COc1ccc2c(c1)[C@]13CCCCC1C(C2)N(C)CC3` (some centres undefined), the Potency was “inactive”. With `CC(=O)OC1C2(CC3N4C(=O)C5(CO)SSC4(CC31O)C(=O)N5C)OC(C)C(C)(C)C2=O` (centres undefined) the Potency was 0.794 µM (active). For `CCOc1ccc(CNC(=O)c2cccc(Nc3nc4ccccc4n4nnnc34)c2)cc1OC`, the Potency was “inactive”. With `O=C1C2CCN(CC2)C1(CO)CO` the Potency was “inactive”. For `COc1ccc(NC(=O)N2Cc3ccccc3-n3nncc3C2)cc1`, the Potency was “inactive”. In the case of `Cc1nc2ccccc2c(=O)n1-c1ccc(Cl)cc1Cl`, the Potency is reported as “inactive”. With `COc1cc(C(c2c(O)c3ccccc3oc2=O)c2c(C)n(C)n(-c3ccccc3)c2=O)ccc1O` (centres undefined) the Potency was “inactive”. With `CCCCC(=O)N/N=C/c1c(O)n(CC)c(=S)n(CC)c1=O` the Potency was 22.4 µM (active). In the case of `COc1c(O)ccc2c1-c1c3c(cc4c1C(C2)N(C)CC4)OCO3` (centres undefined), the Potency is reported as “inactive”. In the case of `CO[C@H]1[C@@H](O)[C@@H](C)O[C@H](O[C@H]2[C@H](Oc3cccc4c(O)c5c(=O)oc6ccc(C)c7c(=O)oc(c34)c5c67)O[C@H](C)[C@H](O)[C@@H]2O)[C@@H]1O`, the Potency is reported as “inactive”. For `CN(C)P(=S)(Nc1ccccc1)C(Cl)(Cl)Cl` (centres undefined), the Potency was “inactive”. For `O=P1(Oc2ccccc2)CC(O)C(O)C(COCc2ccccc2)O1` (centres undefined), the Potency was “inactive”. In the case of `CC[C@H]1CN2CCc3cc(OC)c(OC)cc3[C@@H]2C[C@@H]1C[C@H]1NCCc2cc(OC)c(OC)cc21`, the Potency is reported as 0.0891 µM (active). With `CC1=C(C(=O)Nc2ccccc2)S(=O)(=O)CCO1` the Potency was “inactive”. For `O=c1c2ccccc2nc(/C=C/c2ccc(F)cc2)n1-c1ccccc1O`, the Potency was 10 µM (active). With `COc1ccc(C2NCc3ccc4c(c3-n3cccc32)OCO4)cc1OC` (centres undefined) the Potency was “inactive”. In the case of `CCOc1cccc(=NC2CCCCC2)c2c(C)[nH]c(C)c12`, the Potency is reported as 10 µM (active). In the case of `c1ccc(N2Cc3ccccc3-n3nncc3C2)nc1`, the Potency is reported as “inactive”. With `O=c1c2ccccc2nc(CBr)n1-c1ccc(Cl)cc1` the Potency was “inactive”. For `CCC1(CC(C)c2ccccc2)C(=O)NC(=O)NC1=O` (centres undefined), the Potency was “inactive”. For `CC(C)(C)c1ccc(CN2C(=O)CN=C(c3ccccc3)c3ccccc32)cc1`, the Potency was 11.2 µM (active). With `COc1ccc2c(c1)NP(=S)(c1ccccc1)N2` (centres undefined) the Potency was “inactive”. In the case of `O=C(O)/C=C/c1ccc2c(c1)OCO2`, the Potency is reported as “inactive”. With `COc1ccc2cc1Oc1ccc(cc1)C[C@H]1c3cc(c(OC)cc3CCN1C)Oc1c(O)c(OC)cc3c1[C@H](C2)N(C)CC3` the Potency was 7.94 µM (active). For `OC(Cn1c2ccccc2c2ccccc21)C[n+]1ccccc1` (centres undefined), the Potency was “inactive”. With `COc1ccc2c(c1O)-c1cccc3c1[C@@H](C2)N(C)CC3` the Potency was “inactive”. In the case of `Cn1c(O)c(C=NCCCC(=O)O)c(=O)n(C)c1=O`, the Potency is reported as “inactive”. For `CC(=O)Nc1ccc(CC#N)cc1`, the Potency was “inactive”. In the case of `CSCCC(c1nnnn1C(C)(C)C)N1CCC(n2c(=O)[nH]c3ccccc32)CC1` (centres undefined), the Potency is reported as “inactive”. In the case of `Cc1nnc(NC(=O)c2cccn(Cc3cccc(F)c3)c2=O)s1`, the Potency is reported as “inactive”. In the case of `CN(C)CCN(CC1CCCN(Cc2ccccc2F)C1)C(=O)Cc1ccc(F)c(F)c1` (centres undefined), the Potency is reported as “inactive”. In the case of `CCCCCCCCCCCCn1ccc(=N)cc1`, the Potency is reported as 10 µM (active). For `COC(=O)C1=C(c2cc3ccccc3s2)C[C@@H]2CC[C@H]1N2C(=O)NCCO`, the Potency was “inactive”.
